# A selection: hits, their analogues and other compounds. The true share with any hit is near 21%.
# Shiga inhibitor – inhibitors of Shiga toxin in Vero cells | AID 2315 | Vero cells, Shiga toxin protein synthesis inhibition reporter | 9.2% of 290,000 active | inhibition, % at 38.7 µM; in the data active means inhibition mostly above about 28%, no sharp cut-off; inactive means mostly below about 43%; further: 0% is about no effect
# HCMV inh – human cytomegalovirus inhibition; HFF cells, HCMV-luciferase reporter, 72 h; hits give low values; activity change, negative = inhibition, % at 57.5 µM; 4.5% of 410,000 active; in the data active means activity change below about -60%; inconclusive means no clear call, values can overlap the other calls; inactive means above about -39%; further: on the % scale 0 is the no-effect control and ±100 the full control effect
#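 Human foreskin fibroblasts infected with luciferase-reporter HCMV at MOI 1 PFU/cell, compounds at two doses. Luciferase measured 72 h post infection; normalized to buffer-only basal and Salinomycin (10uM) controls.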
# Pf growth 96h – P. falciparum growth inhibition at 96 hour, primary screen for plastid delayed-death inhibitors; 6.9% of 320,000 active; P. falciparum luciferase reporter growth, 96 h; Potency, µM (doses to about 28.7 µM), for the others: top-dose activity change, negative = inhibition, actives largely listed as inhibitors; further: potency means the concentration at half of the fitted maximal effect; on the % scale 0 is the no-effect control and ±100 the full control effect
#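 Two parasite generations (96 h, 37 C, 5% CO2) of compound exposure in infected erythrocytes (0.05% parasitemia, 2% hematocrit). Luciferase-reporter P. falciparum; decreased luminescence indicates inhibited growth, aimed at apicoplast-acting delayed death.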
# HCV inh – blocks hepatitis C virus | Huh7.5.1 HCVcc-Cre infection, luciferase reporter, 44 h | Potency, µM (top dose mostly 41.8 µM), without a hit: at the highest dose activity change, negative = inhibition, most hits filed as inhibitors | 3.4% of 340,000 active | AID 651820; further: potency means the concentration at half of the fitted maximal effect; on the % scale 0 is the no-effect control and ±100 the full control effect
#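 Whole-lifecycle infectious HCVcc-Cre system; cells 1,000/well, compound then virus (~0.5 moi) added 4 h after plating, 44 h culture. Luciferase read 15 sec following 15 min substrate incubation, room temp.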
# Pf growth 48h – P. falciparum growth inhibition at 48 hours (one generation) | P. falciparum luciferase growth in erythrocytes, 48 h | Potency, µM (series often up to 28.7 µM), for inactives: at the top dose activity change, negative = inhibition, actives largely listed as inhibitors | 5.9% of 310,000 active; further: potency means the concentration at half of the fitted maximal effect; on the % scale 0 is the no-effect control and ±100 the full control effect
#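 Growth was read as firefly luciferase luminescence after a 48 h, 37 C, 5% CO2 exposure of compounds to reporter-bearing P. falciparum cultures (0.1% parasitemia, 2% hematocrit final) in Albumax-supplemented RPMI 1640.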
# CHX counter – affects cycloheximide protein synthesis inhibition readout, counter-screen. AID 2314. max response, %. cell reporter, cycloheximide protein synthesis inhibition counterscreen. 12% of 300,000 active; in the data active means max response mostly above about 13%, no sharp cut-off; inactive means mostly below about 14%; further: read at 38.3 µM for the half of the compounds with a filed dose; 0% is about no effect
# Starred values were filed as active, the others as inactive; ? = inconclusive; · = not tested or not shown; ! = not confirmed by another sample; [ ] = dose if it differs, or a comment. Unless noted, the call rests on the fitted dose curve; in most records, active means well fitted inhibition curve with a large enough effect; inconclusive means small, poorly fitted or top-dose-only effect, or another doubt; inactive means no such curve, though single readings can be large or run the other way.
SMILES,Shiga inhibitor,HCMV inh,Pf growth 96h,HCV inh,Pf growth 48h,CHX counter
COc1ccc(CNc2nc3ccccc3n2CCN2CCCCC2)c(OC)c1,24,?,13%,-14%,?,10
COc1ccc(CNC/C=C/c2ccccc2)cc1,-4,21,-29%,?,13%,-3
COc1ccc(OC)c(Cc2nnc(CCC(=O)N3CCCCCC3)o2)c1,-11,-28,25%,23%,13%,-3
COc1ccc(CN2CCN(C(C)C(=O)NC(C)c3ccc(F)cc3)CC2)cc1F (stereo not drawn),-8,?,-13%,-28%,-12%,-11
CCOC(=O)c1c(NC(=O)CSc2nnc(C)s2)sc2c1CCN(C)C2,-7,23,?,?,6.6µM*,-2
COc1ccc(-n2cc(-c3ccccc3)[nH]c2=S)c(OC)c1,-17,-65*,?,?,?,-4
CCn1cc(Br)c(C(=O)NN)n1,71,20,27%,-1%,58%,58*
CCOC(=O)C1CCN(C(=O)C2CCC(=O)N(CC3CCCCC3)C2)CC1 (stereo not drawn),-4,2,?,9%,-3%,-1
COc1ccc(C(=O)CSc2nnc(CN3CCCCC3)n2-c2ccc(Cl)cc2)cc1OC,15,-22,10µM*,?,?,-3
COc1ccc(CC(=O)Nc2ccc(F)c(Cl)c2)cc1S(=O)(=O)N1CCOCC1,·,-23,?,?,6.6µM*,·
CN(CC(=O)Nc1ccc(Cl)cc1F)C1CCS(=O)(=O)C1 (stereo not drawn),·,-100*,17%,8%,1%,·
COC(=O)Cn1ccc2cc(S(=O)(=O)N3CCCCC3)ccc21,13,-38,5.9µM*,4%,17%,-1
CC(C)c1cnc2c(c1SCC(=O)c1ccc(Cl)cc1)c(=O)n(C)c(=O)n2C,·,-24,·,·,·,·
Cc1ccc2c(c1)N(C)/C(=C/c1cccc[n+]1C)S2,6,-98*,0.47µM*,?,5%[0.00184 µM],-2
CC(C)(C)c1csc(Sc2ccc([N+](=O)[O-])cn2)n1,50*,?,?,?,13µM*,23*
Cc1cccc(N2CCN(C(=S)Nc3ccc4nc(N5CCN(C)CC5)cc(C)c4c3)CC2)c1C,-23,0,?,?,12µM*,-17
Cc1ccc2nc(N(CCCN(C)C)C(=O)c3ccc(S(=O)(=O)N4CCCCCC4)cc3)sc2c1,-7,-32,?,?,13µM*,-3
COc1cc2nc(SCc3ccc(C)cc3)n3nc(CCn4nc(C)cc4C)nc3c2cc1OC,·,9,·,·,·,·
Cc1cc(=O)[nH]c2n[nH]c(-c3ccccc3)c12,37,64,·,-26%,37%,15*
Fc1ccccc1-c1nc(-c2ccc(Br)o2)no1,85*,·,-17%,?,182%,57*
COc1ccc(OC)c(CCNC(=O)CN2C(=O)COc3ccc(S(=O)(=O)N4CCCCCC4)cc32)c1,·,-23,·,·,·,·
CC1CCc2onc(C(=O)Nc3ccc(Cl)cc3)c2C1 (stereo not drawn),·,-5,·,·,·,·
O=C1C=C(NCc2ccc(Cl)c(Cl)c2)CC1,-15,?,2%,-9%,·,3
O=C(c1ccc(F)cc1F)N1CCCC(c2nc(-c3ccc(F)cc3)no2)C1 (stereo not drawn),14,-22,20%,11µM*,22%,17*
COc1ccc(CCNC(=O)c2ccccc2NC(=O)C2=C(C)OCCS2)c(OC)c1,-8,-7,?,10µM*,?,4
SMILES,Shiga inhibitor,HCMV inh,Pf growth 96h,HCV inh,Pf growth 48h,CHX counter
CC(=NNc1nc2ccccc2o1)c1ncccn1,·,-77*,·,3.5µM*,·,·
CC1=C(C(=O)Nc2cccnc2)C(c2ccc(F)cc2)n2nc(-c3cccc(C)c3)nc2N1 (stereo not drawn),·,-23,·,·,·,·
COc1cc2c(cc1OC)C(C)N(C(=O)c1cccc([N+](=O)[O-])c1)CC2 (stereo not drawn),-8,-74*,0.52µM*,-28%,-8%,-4
COc1ccc2c(c1)CCc1cnc(N)nc1-2,19,-68*,?,?,30%,12*
COCCNC(=O)c1cn(C)c2ccccc2c1=O,3,13,?,-7%,28%,9
CCOc1ccc(CN2CCN(C(=O)c3ccccc3)CC2)cc1,-13,-20,5%,11µM*,-7%,0
O=C(Nc1cccc(C(F)(F)F)c1)c1c(O)c2ccccc2[nH]c1=O,25,·,15µM*,5%,28%,-6
Cc1ccc(C(=O)Cn2nc(C)c([N+](=O)[O-])c2C)c(C)c1,57*,14,45%,-15%,44%,20*
CCn1cc(SCC(=O)NCc2ccc3c(c2)OCO3)c2ccccc21,-8,26,-23%,10µM*,?,-1
O=C(Nc1cccc(O)c1)c1c(O)c2ccccc2[nH]c1=O,38*,121,-13%,1%,14%,48*
O=[N+]([O-])c1cc(-c2csc(NC(CO)c3nc4ccccc4n3CCOCCO)n2)ccc1Cl (stereo not drawn),·,47,·,?,·,·
COC(=O)c1ccc2nc(-c3ccco3)c(Cc3ccccc3C(F)(F)F)n2c1,·,38,·,·,·,·
COC(=O)c1scc(C#N)c1N/N=C(\C#N)S(=O)(=O)c1ccc(Cl)cc1,4,-97*,-24%,?,3%,-2
Cc1ccc(Nc2nnc(SCc3nc4ccccc4c(=O)[nH]3)s2)cc1,-4,0,?,-7%,-9%,1
CCCOc1ccccc1N/C(N)=N/c1nc(C)cc(C)n1,-15,-19,-23%,-3%,15µM*,-3
O=C(CCc1ccc(S(=O)(=O)NC2CCCCC2)cc1)NCc1ccccn1,98*,11,-14%,33%,29%,44*
c1ccc(SCc2nc(-c3ccncc3)no2)cc1,84*,76,·,7%,-31%,44*
Fc1ccc(CNc2cnccn2)cc1,-3,-13,6%,23%,0%,-2
O=[N+]([O-])c1ccc(N/N=C2\CC3CC=CC23)cc1 (stereo not drawn),82*,-13,296%,22µM*,95%,42*
Cc1nc2cc(NCc3cc([N+](=O)[O-])ccc3O)ccc2n1Cc1ccccc1,33,4,322%,4%,?,2
COC(=O)C(C)Sc1nnc(Cc2cc(=O)[nH]c(=O)[nH]2)n1-c1cccc(OC)c1 (stereo not drawn),39,43,16%,17%,·,-1
CN(CCCNC(=O)c1cccn2c(=O)c3ccccc3nc12)Cc1ccccc1,-6,-19,?,11µM*,?,-3
COc1ccc(CNCCc2ccccc2F)c(OC)c1C,-2,36,-6%,?,10µM*,-2
Cc1ccc(C(=O)NCC(c2ccco2)N2CCc3ccccc32)cc1 (stereo not drawn),·,-14,?,-21%,-28%,·
OCC1(Cc2ccccc2)CCN(CCCC2CCCC2)CC1,-15,-15,-2%,-4%,?,0
COc1ccc(/C=N/NC(=O)c2cc(C3CC3)[nH]n2)cc1OC,52*,7,-28%,7%,-16%,11
O=C(/C=C1\C(=O)Nc2ccccc21)/C=C1\C(=O)Nc2ccccc21,48,-14,?,?,61%,15*

# Assay outcomes (PubChem)
